# Experimental data from the supplement of paper PMC8728848.
# About 410 targets per protein were measured; listed, in parts, are those with the strongest signals and a random draw of the rest.
# B1: SUN4 (Saccharomyces cerevisiae), P53616 (protein)
# chain: MGSSHHHHHHSSGLVPRGSHNGSIYGDLADFSGPYEKFEDGTIPCGQFPSGQGVIPISWLDEGGWSGVENTDTSTGGSCKEGSYCSYACQPGMSKTQWPSDQPSDGRSIGGLLCKDGYLYRSNTDTDYLCEWGVDAAYVVSELSNDVAICRTDYPGTENMVIPTYVQAGDSLPLTVVDQDTYYTWQGLKTSAQYYVNNAGISVEDACVWGSSSSGVGNWAPLNFGAGSSDGVAYLSLIPNPNNGNALNFNVKIVAADDSSTVNGECIYENGSFSGGSDGCTVSVTAGKAKFVLYN
# Columns and labels:
# Assay in all cases: glycan array binding signal (z-score within array); higher = stronger binding
# Conditions in all cases: glycan notation: IUPAC condensed, linker removed
# [1] = molecular target: Gal(b1-4)GlcNAc(b1-3)Gal(b1-4)GlcNAc(b1-3)Gal(b1-4)GlcNAc(b1-2)Man(a1-3)[Gal(b1-4)GlcNAc(b1-3)Gal(b1-4)GlcNAc(b1-3)Gal(b1-4)GlcNAc(b1-2)Man(a1-6)]Man(b1-4)GlcNAc(b1-4)[Fuc(a1-6)]GlcNAc
# How it was run: (§1)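 Glycan array data came from 3228 arrays in the Consortium for Functional Glycomics database, and only arrays with an available protein sequence were kept. Glycan names were put into IUPAC-condensed notation, and columns mapping to the same glycan were averaged. The binding signal is a within-array Z-score, averaged across arrays of one protein sequence run at different concentrations or buffers and across linkers. A negative Z-score can be read as non-binding.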
# [2] = molecular target: Gal(b1-4)GlcNAc(b1-3)[Gal(b1-4)GlcNAc(b1-6)]Gal(b1-4)GlcNAc
# How it was run: as §1
# Gal3S6S(b1-4)GlcNAc = molecular target: Gal3S6S(b1-4)GlcNAc
# How it was run: as §1
# [3] = molecular target: GalNAc(a1-3)GalNAc(b1-3)Gal(a1-4)Gal(b1-4)Glc
# How it was run: as §1
# [4] = molecular target: GalNAc(b1-4)GlcNAc(b1-2)Man(a1-3)[GalNAc(b1-4)GlcNAc(b1-2)Man(a1-6)]Man(b1-4)GlcNAc(b1-4)GlcNAc
# How it was run: as §1
# [5] = molecular target: GalNAc(b1-4)GlcNAc(b1-3)GalNAc(b1-4)GlcNAc
# How it was run: as §1
# GalNAc(b1-4)GlcNAc6S = molecular target: GalNAc(b1-4)GlcNAc6S
# How it was run: as §1
# GalNAc3S(b1-4)GlcNAc = molecular target: GalNAc3S(b1-4)GlcNAc
# How it was run: as §1
# GlcA(b1-3)GlcNAc = molecular target: GlcA(b1-3)GlcNAc
# How it was run: as §1
# [6] = molecular target: GlcNAc(a1-3)Gal(b1-4)GlcNAc
# How it was run: as §1
# [7] = molecular target: GlcNAc(b1-2)Gal(b1-3)GalNAc
# How it was run: as §1
# [8] = molecular target: GlcNAc(b1-2)Man(a1-3)[GlcNAc(b1-4)][GlcNAc(b1-2)Man(a1-6)]Man(b1-4)GlcNAc(b1-4)[Fuc(a1-6)]GlcNAc
# How it was run: as §1
# [9] = molecular target: GlcNAc(b1-3)Gal(b1-4)GlcNAc(b1-3)Gal(b1-4)GlcNAc
# How it was run: as §1
# [10] = molecular target: GlcNAc(b1-3)Gal(b1-4)GlcNAc(b1-3)Gal(b1-4)GlcNAc(b1-2)Man(a1-3)[GlcNAc(b1-3)Gal(b1-4)GlcNAc(b1-3)Gal(b1-4)GlcNAc(b1-2)Man(a1-6)]Man(b1-4)GlcNAc(b1-4)GlcNAc
# How it was run: as §1
# [11] = molecular target: GlcNAc(b1-3)Gal(b1-4)GlcNAc(b1-3)Gal(b1-4)GlcNAc(b1-2)[GlcNAc(b1-3)Gal(b1-4)GlcNAc(b1-3)Gal(b1-4)GlcNAc(b1-6)]Man(a1-6)[GlcNAc(b1-3)Gal(b1-4)GlcNAc(b1-3)Gal(b1-4)GlcNAc(b1-2)Man(a1-3)]Man(b1-4)GlcNAc(b1-4)[Fuc(a1-6)]GlcNAc
# How it was run: as §1
# [12] = molecular target: GlcNAc(b1-3)Gal(b1-4)GlcNAc(b1-3)Gal(b1-4)GlcNAc(b1-3)Gal(b1-4)GlcNAc(b1-2)[GlcNAc(b1-3)Gal(b1-4)GlcNAc(b1-3)Gal(b1-4)GlcNAc(b1-3)Gal(b1-4)GlcNAc(b1-6)]Man(a1-6)[GlcNAc(b1-3)Gal(b1-4)GlcNAc(b1-3)Gal(b1-4)GlcNAc(b1-3)Gal(b1-4)GlcNAc(b1-2)Man(a1-3)]Man(b1-4)GlcNAc(b1-4)[Fuc(a1-6)]GlcNAc
# How it was run: as §1
# [13] = molecular target: Neu5Ac(a2-3)Gal(b1-3)GalNAc(b1-3)Gal(a1-4)Gal(b1-4)Glc
# How it was run: as §1
# [14] = molecular target: Neu5Ac(a2-3)Gal(b1-4)GlcNAc(b1-2)[Neu5Ac(a2-3)Gal(b1-4)GlcNAc(b1-6)]Man(a1-6)[Neu5Ac(a2-3)Gal(b1-4)GlcNAc(b1-2)Man(a1-3)][GlcNAc(b1-4)]Man(b1-4)GlcNAc(b1-4)GlcNAc
# How it was run: as §1
# [15] = molecular target: Neu5Ac(a2-3)Gal(b1-4)GlcNAc(b1-3)Gal(b1-3)GlcNAc
# How it was run: as §1
# [16] = molecular target: Neu5Ac(a2-3)Gal(b1-4)[Fuc(a1-3)]GlcNAc
# How it was run: as §1
# [17] = molecular target: Neu5Ac(a2-3)Gal(b1-4)[Fuc(a1-3)]GlcNAc(b1-3)GalNAc
# How it was run: as §1
# [18] = molecular target: Neu5Ac(a2-6)Gal(b1-4)GlcNAc(b1-2)Man(a1-3)Man(b1-4)GlcNAc(b1-4)GlcNAc
# How it was run: as §1
# [19] = molecular target: Neu5Ac(a2-6)Gal(b1-4)GlcNAc(b1-2)Man(a1-3)[GlcNAc(b1-4)][Neu5Ac(a2-6)Gal(b1-4)GlcNAc(b1-2)Man(a1-6)]Man(b1-4)GlcNAc(b1-4)GlcNAc
# How it was run: as §1
# [20] = molecular target: Neu5Ac(a2-6)Gal(b1-4)GlcNAc(b1-2)Man(a1-3)[Neu5Ac(a2-6)Gal(b1-4)GlcNAc(b1-2)Man(a1-6)]Man(b1-4)GlcNAc(b1-4)GlcNAc
# How it was run: as §1
# [21] = molecular target: Neu5Ac(a2-6)Gal(b1-4)GlcNAc(b1-2)Man(a1-3)[Neu5Ac(a2-6)Gal(b1-4)GlcNAc(b1-2)Man(a1-6)]Man(b1-4)GlcNAc(b1-4)[Fuc(a1-6)]GlcNAc
# How it was run: as §1
# [22] = molecular target: Neu5Ac(b2-6)Gal(b1-4)GlcNAc
# How it was run: as §1
# [23] = molecular target: Neu5Gc(a2-6)Gal(b1-4)GlcNAc
# How it was run: as §1
# [24] = molecular target: Neu5Gc(a2-8)Neu5Gc(a2-3)Gal(b1-4)GlcNAc
# How it was run: as §1
binder,measurement,setting,value
B1,glycan array binding signal (z-score),[1],2.9
same,glycan array binding signal (z-score),[2],-1.28
same,glycan array binding signal (z-score),Gal3S6S(b1-4)GlcNAc,2.2
same,glycan array binding signal (z-score),[3],-0.199
same,glycan array binding signal (z-score),[4],4.51
same,glycan array binding signal (z-score),[5],-0.309
same,glycan array binding signal (z-score),GalNAc(b1-4)GlcNAc6S,0.149
same,glycan array binding signal (z-score),GalNAc3S(b1-4)GlcNAc,1.87
same,glycan array binding signal (z-score),GlcA(b1-3)GlcNAc,-0.127
same,glycan array binding signal (z-score),[6],0.414
same,glycan array binding signal (z-score),[7],0.963
same,glycan array binding signal (z-score),[8],-0.555
same,glycan array binding signal (z-score),[9],0.244
same,glycan array binding signal (z-score),[10],0.121
same,glycan array binding signal (z-score),[11],1.97
same,glycan array binding signal (z-score),[12],1.86
same,glycan array binding signal (z-score),[13],0.263
same,glycan array binding signal (z-score),[14],-0.391
same,glycan array binding signal (z-score),[15],-0.71
same,glycan array binding signal (z-score),[16],-0.661
same,glycan array binding signal (z-score),[17],1.91
same,glycan array binding signal (z-score),[18],-0.036
same,glycan array binding signal (z-score),[19],0.646
same,glycan array binding signal (z-score),[20],0.023
same,glycan array binding signal (z-score),[21],0.827
same,glycan array binding signal (z-score),[22],-0.182
same,glycan array binding signal (z-score),[23],-0.424
same,glycan array binding signal (z-score),[24],-0.415
